This note sets out measurements from the supplement of paper PMC5662767.

SMILES strings stand for the structures.

This test has as its system Drosophila S2 cl14 SmoIP sensor cells. Put plainly: normalized SmoIP GFP fluorescence (untreated unstimulated = 0%, untreated Hh-stimulated = 100%); higher = more Smo activation sensor fluorescence. As to conditions: compound concentration: 2 uM, 24 h.
[1] abbreviates: stimulation: Hh conditioned medium (+Hh).
Where [2] appears, read: stimulation: mock conditioned medium (-Hh).
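Also: flow cytometry read-out as median GFP intensity of gated cells, compounds added 30 min before Hh-conditioned or mock medium, mock-treated cells serving as unstimulated baseline.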

Regarding `O=C(O)c1cccc(-c2noc(-c3ccccc3F)n2)c1`, the “normalized SmoIP GFP fluorescence” value is, setting by setting: under setting [1], 116%; under setting [2], -0.662%.
In the case of `O=C(NS(=O)(=O)c1ccc(Br)s1)c1ccc(Cl)cc1Cl` [tasisulam], the “normalized SmoIP GFP fluorescence” value reads like this: under setting [1], 104%; under setting [2], -4.01%.
Turning to `C[C@]12CCC(=O)C=C1[C@@H]1C[C@@H]1[C@H]1[C@@H]3[C@@H]4C[C@@H]4[C@@]4(CCC(=O)O4)[C@@]3(C)CC[C@@H]12` [Drospirenone], the “normalized SmoIP GFP fluorescence” value under setting [1] is 110% and the “normalized SmoIP GFP fluorescence” value under setting [2] was found to be 1.03%.
As for `CNC(=O)c1cc(Oc2ccc(NC(=O)Nc3ccc(Cl)c(C(F)(F)F)c3)cc2)ccn1` [Sorafenib-Tosylate], the “normalized SmoIP GFP fluorescence” value is, setting by setting: under setting [1], 112%; under setting [2], 47.1%.
Take `CCS(=O)(=O)c1cccc(-c2cc(C(=O)NC3CCN(C)CC3)c(C)c3[nH]c4ncc(C)cc4c23)c1`: the “normalized SmoIP GFP fluorescence” value is 103% under setting [1] and -25.2% under setting [2].
In the case of `CO[C@H]1C[C@@H]2CC[C@@H](C)[C@@](O)(O2)C(=O)C(=O)N2CCCC[C@H]2C(=O)O[C@H]([C@H](C)C[C@@H]2CC[C@@H](OC(=O)C(C)(CO)CO)[C@H](OC)C2)CC(=O)[C@H](C)/C=C(\C)[C@@H](O)[C@@H](OC)C(=O)[C@H](C)C[C@H](C)/C=C/C=C/C=C/1C` [Temsirolimus], the “normalized SmoIP GFP fluorescence” value runs as follows: under setting [1], 56.5%; under setting [2], -1.56%.
For `CC(=O)/N=c1/sc(S(N)(=O)=O)nn1C` [methazolamide], the “normalized SmoIP GFP fluorescence” value under setting [1] came to 111% and the “normalized SmoIP GFP fluorescence” value under setting [2] was -2.48%.
For the compound `CC(=O)Nc1cccc2c1c(Sc1ccc(Cl)cc1)c(C)n2CC(=O)O`, the “normalized SmoIP GFP fluorescence” value by setting is: under setting [1], 114%; under setting [2], -3.05%.
Consider `COc1cccc2cc(-c3nc([C@H]4CC[C@H](C(=O)O)CC4)n4ncnc(N)c34)[nH]c12`, for which the “normalized SmoIP GFP fluorescence” value was 54.2% under setting [1] and -5.17% under setting [2].
As to `Nc1cc(F)ccc1NC(=O)/C=C/c1cnn(C/C=C/c2ccccc2)c1` [rgfp966], the “normalized SmoIP GFP fluorescence” value was 112% under setting [1] and -0.775% under setting [2].
`Cn1cc(CNCC2CCN(c3ncc(C(=O)NO)cn3)CC2)c2ccccc21`: the “normalized SmoIP GFP fluorescence” value runs as follows: under setting [1], 268%; under setting [2], 60.6%.
For `NC(=O)N1c2ccccc2CC(=O)c2ccccc21` [Oxcarbazepine], the “normalized SmoIP GFP fluorescence” value runs as follows: under setting [1], 103%; under setting [2], 2.97%.
As for `O=C(CCCS)NC1CCN(C(=O)COc2ccc(Cl)cc2Cl)CC1` [k-ras-g12c-inhibitor-6], the “normalized SmoIP GFP fluorescence” value runs as follows: under setting [1], 113%; under setting [2], -2.82%.
The corresponding values for `CCN1CCN(Cc2ccc(Nc3ncc(F)c(-c4cc(F)c5nc(C)n(C(C)C)c5c4)n3)nc2)CC1` are 158% and 50.1%.
As for `O=C(NCc1ccccc1)c1csc(Nc2ccncn2)n1` [Thiazovivin], the “normalized SmoIP GFP fluorescence” value reads like this: under setting [1], 72.7%; under setting [2], -11.6%.
As to `COc1cc2nc(N3CCCN(C)CC3)nc(NC3CCN(Cc4ccccc4)CC3)c2cc1OC`, the “normalized SmoIP GFP fluorescence” value is, setting by setting: under setting [1], 109%; under setting [2], 1.61%.
